What all share (experiment): growth (OD600 after 10 h); higher = more growth (less inhibition)
Assay [1] has as its system E. coli TESEC Alr+ wild-type control. The note with it: compound 0.1 mM; raw OD600 reference: median of DMSO wells 0.241, cell-free background 0.041. On the procedure: (§1)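 TESEC Mtb Alr E. coli, or the Alr+ wild-type control, in 384-well plates with Prestwick library compounds at 0.1 mM and 1% DMSO, across arabinose induction levels of 1E3 to 1E7 nM. Growth is read as OD600 after 10 h at 37 °C in triplicate biological replicates.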

For assay [2], the system named is E. coli TESEC Mtb Alr. The note with it: compound 0.1 mM. On the procedure: as §1
Assay [3] relates to E. coli TESEC Mtb Asd. The note with it: compound 0.1 mM. As to the method:
(§2)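 TESEC E. coli strains in which the native enzyme is deleted and replaced by arabinose-inducible Mtb Asd, DapB, CysH or TrpD, each grown in its selective medium. Strains were screened against the Prestwick library at 0.1 mM and 1% DMSO in 384-well format at low and high arabinose induction. Growth is read as OD600 after 10 h in triplicate.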

In assay [4] the test system is E. coli TESEC Mtb DapB. The note with it: compound 0.1 mM. On the procedure:
as §2

Assay [5] has as its system E. coli TESEC Alr+ wild-type control. The following applies: compound 0.1 mM; raw OD600 reference: median of DMSO wells 0.49, cell-free background 0.052. On the procedure: (§3)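 TESEC Mtb Alr E. coli (ΔaraC ΔtolC ΔentC Δalr ΔdadX, arabinose-inducible Mtb Alr) or the Alr+ wild-type control strain, grown in defined M9-fructose medium without D-alanine in 96-well plates with Prestwick library compounds at 0.1 mM and 1% DMSO. Low Alr induction is 0.1 µM arabinose and high induction is 10 mM arabinose.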

Assay [6] has as its system E. coli TESEC Mtb Alr. The following applies: compound 0.1 mM. As to the method: as §3
The source holds these as a separate data set.

The mark [7] stands for this setting: arabinose 1000 nM, raw OD600 reference: median of DMSO wells 0.294, cell-free background 0.041.
Where [8] appears, read: arabinose 10000 nM, raw OD600 reference: median of DMSO wells 0.264, cell-free background 0.041.
[9] abbreviates: arabinose 100000 nM, raw OD600 reference: median of DMSO wells 0.201, cell-free background 0.041.
The mark [10] stands for this setting: arabinose 1000000 nM, raw OD600 reference: median of DMSO wells 0.193, cell-free background 0.041.
Where [11] appears, read: arabinose 10000000 nM, raw OD600 reference: median of DMSO wells 0.146, cell-free background 0.041.
[12] abbreviates: arabinose induction (level): High, raw OD600 reference: median of DMSO wells 0.331, cell-free background 0.041.
Where [13] appears, read: arabinose induction (level): Low, raw OD600 reference: median of DMSO wells 0.417, cell-free background 0.041.
The mark [14] stands for this setting: arabinose induction (level): High, raw OD600 reference: median of DMSO wells […], cell-free background 0.041.
Where [15] appears, read: arabinose induction (level): Low, raw OD600 reference: median of DMSO wells 0.227, cell-free background 0.041.
[16] abbreviates: arabinose 100 nM, raw OD600 reference: median of DMSO wells 0.413, cell-free background 0.052.
[17] abbreviates: arabinose 10000000 nM, raw OD600 reference: median of DMSO wells […], cell-free background 0.052.

SMILES strings stand for the structures. Structures can show the parent of a compound that is named as a salt. ± gives the standard deviation of the averaged measurements.

The values below come from the supplement of paper PMC9262897, “Low-cost anti-mycobacterial drug discovery using engineered E. coli” (Nature Communications, 2022).

Consider `C[N+]1(CCCCC[N+]2(C)CCCC2)CCCC1` [Pentolinium bitartrate], for which the growth was found to be 0.24 ± 0.0027 in assay [1]; 0.282 ± 0.017 in assay [2] (setting [7]); 0.275 ± 0.0033 in assay [2] (setting [8]); 0.202 ± 0.014 in assay [2] (setting [9]); 0.1794 ± 0.0012 in assay [2] (setting [10]); 0.143 ± 0.0032 in assay [2] (setting [11]). For the same molecule, the growth in assay [3] (setting [12]) amounted to 0.296 ± 0.037; in assay [3] (setting [13]), 0.424 ± 0.02; in assay [4] (setting [14]), 0.1752 ± 0.00061; in assay [4] (setting [15]), 0.185 ± 0.0091; in assay [5], 0.515 ± 0.11; in assay [6] (setting [16]) it was 0.415 ± 0.011. In assay [6] (setting [17]), this molecule had a growth of 0.361 ± 0.006.

For the molecule `CN1CCN(CCCN2c3ccccc3Sc3ccc(S(=O)(=O)N(C)C)cc32)CC1` [Thioproperazine dimesylate], the growth in assay [1] was 0.181 ± 0.0045; in assay [2] (setting [7]), 0.165 ± 0.0059; in assay [2] (setting [8]), 0.196 ± 0.0078; in assay [2] (setting [9]), 0.195 ± 0.0039; in assay [2] (setting [10]), 0.106 ± 0.0049; in assay [2] (setting [11]) it was 0.173 ± 0.0023. In addition, the growth in assay [3] (setting [12]) was determined as 0.171 ± 0.017; in assay [3] (setting [13]) it was 0.246 ± 0.049; in assay [4] (setting [14]), 0.2 ± 0.024; in assay [4] (setting [15]), 0.249 ± 0.0047; in assay [5], 0.409 ± 0.041; in assay [6] (setting [16]), 0.404 ± 0.0053. In assay [6] (setting [17]), this molecule gave a growth of 0.232 ± 0.0024.

On to `N=C(N=C(N)N)N1CCOCC1` [Moroxidine hydrochloride], for which the growth stood at 0.255 ± 0.02 in assay [1]; 0.288 ± 0.017 in assay [2] (setting [7]); 0.2687 ± 0.0004 in assay [2] (setting [8]); 0.225 ± 0.022 in assay [2] (setting [9]); 0.186 ± 0.013 in assay [2] (setting [10]); 0.152 ± 0.0076 in assay [2] (setting [11]). Further, the growth in assay [3] (setting [12]) was determined as 0.366 ± 0.025; in assay [3] (setting [13]), 0.404 ± 0.032; in assay [4] (setting [14]), 0.203 ± 0.0065; in assay [4] (setting [15]), 0.245 ± 0.053; in assay [5] it was 0.454 ± 0.045; in assay [6] (setting [16]) it was 0.404 ± 0.011. The molecule further came in with a growth in assay [6] (setting [17]) of 0.355 ± 0.033.

With `OCCN(CCO)c1nc(N2CCCCC2)c2nc(N(CCO)CCO)nc(N3CCCCC3)c2n1` [Dipyridamole], the growth was found to be 0.0642 ± 0.0085 in assay [1]; 0.0575 ± 0.0086 in assay [2] (setting [7]); 0.0482 ± 0.0011 in assay [2] (setting [8]); 0.0725 ± 0.015 in assay [2] (setting [9]); 0.05417 ± 0.00046 in assay [2] (setting [10]); 0.135 ± 0.016 in assay [2] (setting [11]). The growth was found to be 0.079 ± 0.002 in assay [3] (setting [12]); 0.0913 ± 0.034 in assay [3] (setting [13]); 0.195 ± 0.035 in assay [4] (setting [14]); 0.205 ± 0.033 in assay [4] (setting [15]); 0.0816 ± 0.027 in assay [5]; 0.068 ± 0.006 in assay [6] (setting [16]). For the same molecule, the growth in assay [6] (setting [17]) worked out at 0.0709 ± 0.0012.
